# From PubChem BioAssay AID1053124 (Broad Institute, 2014)
# Measured potencies and affinities stand elsewhere. The source made the active and inactive calls.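 How the source made its calls: active means cell killing whose fitted half-effect concentration is at most twice the top valid dose tested; inconclusive means flat curve with 30 to 70% killing, or a poor fit; inactive means effect in the rising direction, plus the rest.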
# Assay: viability loss in A549 lung cells – cell-based, ATP luminescence, cherry-pick, set 2, cytotoxicity control, dose response (AID 1053124);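 further: 0% = neutral control wells and -100% = mitoxantrone 10 µM positive control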
# Settings: ATP luminescence (CellTiter-Glo), 72 h; series mostly up to 26 µM; activity change, negative = cytotoxicity: at the top concentration
row,SMILES,"activity change, negative = cytotoxicity"
1,CCN(CC)c1ccc2cc(C(N)=O)c(=O)oc2c1,0.837% (inactive)
2,N#Cc1c(NCCCO)nc(NCc2ccccc2)c2c1CCN(Cc1ccccc1)C2,0.764% (inactive)
3,N=c1c(C(=O)NCC2CCCO2)cc2c(=O)n3ccccc3nc2n1Cc1ccc(Cl)cc1 (centres undefined),-16.8% (inactive)
4,Cc1noc(C)c1S(=O)(=O)N(CC(=O)N1CCCCCC1)c1ccc(C(C)C)cc1,-14.1% (inactive)
5,O=C(O)C1=CC[C@@H](c2ccc(Cl)cc2)N(S(=O)(=O)c2ccc(Cl)cc2)[C@H]1c1ccc(F)cc1,-6.58% (inactive)
6,Nn1c(SCC(=O)N2CCCC2)nnc1-c1cccs1,2.35% (inactive)
7,C=CCn1c(=N)c(C#N)cc2c(=O)n3ccccc3nc21,-0.422% (inactive)
8,CC/C(C)=N\Nc1nc(-c2cc3cc(OC)ccc3oc2=O)cs1,-4.33% (inactive)
9,Cc1cccn2c(=O)c3cc(C(N)=S)c(=N)n(CCCOC(C)C)c3nc12,2.84% (inactive)
10,CCOc1ccc(C2C(C#N)=C(N)Oc3cc(O)ccc32)cc1OCC (centres undefined),0.803% (inactive)
11,Cc1ccc2nc3c(cc(S(=O)(=O)c4ccccc4)c(=N)n3Cc3ccco3)c(=O)n2c1,-7.72% (inactive)
12,CN1CCc2c(sc(NC(=O)Cc3ccccc3)c2C#N)C1,-5.87% (inactive)
13,COc1ccccc1NS(=O)(=O)c1cc(NC(=O)CCNC(C)=O)ccc1C,0.216% (inactive)
14,CCOC(=O)c1c(NC(=O)CSc2ncccn2)sc2c1CCN(Cc1ccccc1)C2,-20.4% (inactive)
15,CC(=O)OC[C@@H]1CN(Cc2ccccc2)C[C@H](n2cnc3c(N(C)C(C)C)ncnc32)O1,-4.33% (inactive)
16,O=C(NCc1nnnn1-c1ccc(Cl)cc1)C1CC(=O)N(c2ccc(F)cc2)C1 (centres undefined),-5.9% (inactive)
17,Cc1ccc(C(=O)OCC(=O)Nc2c(C)nn(-c3ccccc3)c2C)c(O)c1,-3.16% (inactive)
18,O=C(O)[C@@H]1CCCN1S(=O)(=O)c1cccc(S(=O)(=O)N2CCC[C@H]2C(=O)O)c1,2.87% (inactive)
19,Cc1cc(-c2ccccc2)c2ccc(NC(=O)C(C)(C)C)nc2n1,-7.08% (inactive)
20,CCOC(=O)c1c(C)n(C)c2ccc(OCC(O)CN3CCC(C)CC3)cc12 (centres undefined),-10.9% (inactive)

row,SMILES,"activity change, negative = cytotoxicity"
1,CSC1=NSC2=NC(=O)/C(=C/c3coc4ccc(O)cc4c3=O)C(=N)N12,-7.15% (inactive)
2,Cc1ccc(S(=O)(=O)CCC(=O)OCC(=O)Nc2cccc(S(=O)(=O)N3CCCCC3)c2)cc1,-3.62% (inactive)
3,Cc1cccn2c(=O)c(/C=C(\C#N)C(N)=O)c(Oc3ccccc3)nc12,6.25% (inactive)
4,CCOC(=O)c1cc2c(=O)n3cccc(C)c3nc2n(CC(C)C)c1=NC(=O)c1ccco1,-14.7% (inactive)
5,O=c1c2ccccc2n(CC(O)CN2CCCCC2)c2ccccc12 (centres undefined),-1.33% (inactive)
6,Cn1cnc(S(=O)(=O)Nc2ccc(OC(F)(F)F)cc2)c1,0.518% (inactive)
7,COc1ccc(CCNC(=O)c2cc(S(=O)(=O)N3CCCCC3)c[nH]2)cc1OC,-1.35% (inactive)
8,CN1CCc2c(sc(NC(=O)C3CCCCC3)c2C(N)=O)C1,1.99% (inactive)
9,Cc1ccc(S(=O)(=O)c2cc3c(=O)n4ccccc4nc3n(C)c2=N)cc1,-8.01% (inactive)
10,N#Cc1ccc(OCC(=O)OCC(=O)N2CCc3ccccc32)cc1,-1.74% (inactive)
11,N#Cc1c2ccc(OCC(N)=O)cc2n2ccccc12,-14.9% (inactive)
12,CC(C)CCN(CCC(C)C)CC(O)Cn1c2ccccc2c(=O)c2ccccc21 (centres undefined),14% (inactive)
13,Cc1oc(/N=C/c2ccc(F)cc2)c(C#N)c1C,0.872% (inactive)
14,CNNC(=S)NC1CC2CC1C1C=CCC21 (centres undefined),-2.33% (inactive)
15,O=C(Nc1ccc(-c2ccco2)cc1)C1CCCN(Cc2ccco2)C1 (centres undefined),-10.8% (inactive)
16,Cc1c(Nc2c3ccccc3nc3ccccc23)c(=O)n(-c2ccccc2)n1C,5.87% (inactive)
17,CCN(CC)Cc1c(O)c(Cl)cc2c(C)cc(=O)oc12,-1.59% (inactive)
18,O=C(Cn1ccc([N+](=O)[O-])n1)N1CCCCCC1,-10.4% (inactive)
19,Cc1ccc2nc3c(cc(C(=O)NCc4ccccc4)c(=N)n3CCCn3ccnc3)c(=O)n2c1,-10.2% (inactive)
